Data on 40 sequences can be found in the OligoGym collection.
Also: reference of the scale not given here.

The target in the first assay is RDH8. In words: pooled miR-30 sensor sort-seq; sequence = guide strand. The settings on record: shRNA.
As for TTGAAGGCCAAGGTTGAGGAGG, the sensor-assay potency score (higher = more potent) is -0.704.

ATCGTTGAAGATGACACCCTGC had a sensor-assay potency score (higher = more potent) of 0.0457.

Take TCAAACTCGGTGACCACGGGGC: the sensor-assay potency score (higher = more potent) is -0.118.

Sequence TTGGTGTCAAAGACATTCTGCA had a sensor-assay potency score (higher = more potent) of 0.0313.

As for ATCACTGCACACGTCCAGCTGG, the sensor-assay potency score (higher = more potent) is -0.715.

On to TAGCGGATGTTGGTCTGTCGGC, for which the sensor-assay potency score (higher = more potent) is -1.33.

In turn, TCGAGTCGAGCTGATGACGTTG gave a sensor-assay potency score (higher = more potent) of -0.883.

In turn, TTGACGAGACGGACAGCTCCGA registered a sensor-assay potency score (higher = more potent) of -0.0536.

As for TTGAGCGTGGTCAGCGGCGAGT, the sensor-assay potency score (higher = more potent) was -1.34.

On to TACAGCTGAGACACTGGGCCAC, for which the sensor-assay potency score (higher = more potent) was 0.00741.

Regarding ATGAAGAGTCTGTTCATCCTTT, the sensor-assay potency score (higher = more potent) was 0.345.

Another assay has as its target RECQL4. The description is as above. The settings on record: shRNA.
Turning to TATTTTCTCCAGAAGCGTCGGT, the sensor-assay potency score (higher = more potent) worked out at 0.184.

Sequence TTCTGCAGGACAGATTCCCGTT displayed a sensor-assay potency score (higher = more potent) of -0.459.

Take TTGGTTGTGACTGTGGCACCAC: the sensor-assay potency score (higher = more potent) turned out to be 0.278.

For the sequence TTGTGGTGAAGGAACCAGTGGC, the sensor-assay potency score (higher = more potent) stood at 0.104.

In turn, TTCTGCTTCATGTTGAGCCGTA displayed a sensor-assay potency score (higher = more potent) of 0.124.

The sequence TTATTCTGCATTTTGGAGCCTC came in with a sensor-assay potency score (higher = more potent) of 0.116.

Consider TTTCTTCCGCCACTTCTGCTTC, for which the sensor-assay potency score (higher = more potent) was -1.04.

Sequence TTCAGGAAACAAGACTCCTTGG had a sensor-assay potency score (higher = more potent) of -0.807.

AACAGCATCTGTGTCTTCCTCA gave a sensor-assay potency score (higher = more potent) of 0.181.

For TAGCACAGCAAAGTCTCGATGG, the sensor-assay potency score (higher = more potent) is -0.495.

Take TAGAGTGGCAGCACGGTGGGGT: the sensor-assay potency score (higher = more potent) came to 0.669.

With TTGAAAACGTTTGCCTTGCAGC, the sensor-assay potency score (higher = more potent) is -0.47.

The target in the next assay is RELA. Described as above. The note with it: shRNA.
TTTACGTTTCTCCTCAATCCGG: the sensor-assay potency score (higher = more potent) was -0.69.

Regarding TTCTATAGGAACTTGGAAGGGG, the sensor-assay potency score (higher = more potent) stood at 0.628.

The sequence TTCATCATCAAACTGCAGCTGC registered a sensor-assay potency score (higher = more potent) of 0.151.

For the sequence TTGTCGGTGCACATCAGCTTGC, the sensor-assay potency score (higher = more potent) is -0.891.

TTTCTGCACCTTGTCACACAGT displayed a sensor-assay potency score (higher = more potent) of -0.991.

Regarding TTGGGGACAGAAGCTGAGCTGC, the sensor-assay potency score (higher = more potent) is -1.1.

TATCTGTGCTCCTCTCGCCTGG returned a sensor-assay potency score (higher = more potent) of -1.

As for TCAATGATCTCCACATAGGGGC, the sensor-assay potency score (higher = more potent) is -0.148.

With TTACGTTTCTCCTCAATCCGGT, the sensor-assay potency score (higher = more potent) was 0.444.

Regarding TTGAGCTCGGCAGTGTTGGGGG, the sensor-assay potency score (higher = more potent) was determined as 0.294.

Consider TAGCCATTGATCTTGATGGTGG, for which the sensor-assay potency score (higher = more potent) is -0.637.

As to TTTCCTACAAGCTCGTGGGGGT, the sensor-assay potency score (higher = more potent) is -0.0432.

The target in another assay is REPS2. The assay is described as above. The note with it: shRNA.
With TGTTCTTCTGTTATCCTCCAGG, the sensor-assay potency score (higher = more potent) was -0.549.

Consider TAGTACTTTTCAAAGCTTGTTT, for which the sensor-assay potency score (higher = more potent) was -0.389.

Sequence TTCTTTGACATCATAAAGCGAG gave a sensor-assay potency score (higher = more potent) of -0.889.

Consider TCGTTCTTGATGAACCTCCTTG, for which the sensor-assay potency score (higher = more potent) is -0.785.

Consider TTTGACACAGTCAAACATCTAT, for which the sensor-assay potency score (higher = more potent) is -0.0627.
